# In PubChem BioAssay (Tox21):
# Where “and” joins values, the source holds several entries; their conditions need not be identical. Equal entries are not always repeated. Inconclusive results are not listed. Where a call stands in place of a potency, no number is given. Some structures have more than one record in an assay (separate samples or runs), and their calls can disagree. Calls of active or inactive are those of the source. Calls follow the shape of the full dose curve.
# Legend:
# [1] = molecular target: Acetylcholinesterase (Homo sapiens) (UniProt P22303); assay: Acetylcholinesterase (AChE) small molecule antagonists: colormetric cell-based qHTS assay (AID 1347395); also: nearly all actives have a fitted effect of over 30% in size; also: potency is read from the fitted curve at half-maximal effect
# Outline: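 Homogeneous whole-cell format. SH-SY5Y cells seeded overnight, dosed with compound (30 min, 37 C, 5% CO2), then given DTNB/acetylthiocholine cocktail for 90 min at 37 C; colorimetric signal.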
# [2] = molecular target: Acetylcholinesterase (Homo sapiens) (UniProt P22303); assay: Acetylcholinesterase (AChE) small molecule antagonists: enzyme-based qHTS assay (AID 1347397); details: Potency: AChE enzyme activity inhibition; outcome: AChE enzyme activity inhibition; also: nearly all actives have a fitted effect of over 55% in size; also: potency is read from the fitted curve at half-maximal effect
# Outline: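 Compound or DMSO vehicle was pin-transferred onto recombinant human AChE (50 mU/mL as dispensed) and left 30 min at room temperature. Acetylthiocholine with DTNB then started the reaction, read colorimetrically 10 min later.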
# [3] = molecular target: Acetylcholinesterase (Homo sapiens) (UniProt P22303); assay: Acetylcholinesterase (AChE) small molecule antagonists: fluorescence cell-based qHTS assay (AID 1347398); details: Potency: AChE activity; outcome: AChE activity; also: nearly all actives have a fitted effect of over 50% in size; also: potency is read from the fitted curve at half-maximal effect
# Outline: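 Using neuroblastoma SH-SY5Y cells as the enzyme source, test chemicals are preincubated 30 min at 37 C; AChE-driven acetylthiocholine cleavage is then quantified by thiocholine-dependent Thiolite Green fluorescence after 40 min at room temperature.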
# [4] = molecular target: Acetylcholinesterase (Homo sapiens) (UniProt P22303); assay: Acetylcholinesterase (AChE) small molecule antagonists: enzyme-based qHTS assay with human liver microsomes (AID 1347399); details: Potency: qHTS inhibition; outcome: qHTS inhibition; also: nearly all actives have a fitted effect of over 60% in size
# Outline: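 Recombinant human AChE (50 mU/mL in the enzyme mix) and human liver microsomes (0.25 mg/mL final) were preincubated with compound and NADPH (0.25 mg/mL final) for 30 min at 37 C. Acetylthiocholine/DTNB was then added; thiocholine was read colorimetrically after 10 min at room temperature.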
# Acetylcholinesterase (Homo sapiens), sequence (P22303 whole entry, looked up): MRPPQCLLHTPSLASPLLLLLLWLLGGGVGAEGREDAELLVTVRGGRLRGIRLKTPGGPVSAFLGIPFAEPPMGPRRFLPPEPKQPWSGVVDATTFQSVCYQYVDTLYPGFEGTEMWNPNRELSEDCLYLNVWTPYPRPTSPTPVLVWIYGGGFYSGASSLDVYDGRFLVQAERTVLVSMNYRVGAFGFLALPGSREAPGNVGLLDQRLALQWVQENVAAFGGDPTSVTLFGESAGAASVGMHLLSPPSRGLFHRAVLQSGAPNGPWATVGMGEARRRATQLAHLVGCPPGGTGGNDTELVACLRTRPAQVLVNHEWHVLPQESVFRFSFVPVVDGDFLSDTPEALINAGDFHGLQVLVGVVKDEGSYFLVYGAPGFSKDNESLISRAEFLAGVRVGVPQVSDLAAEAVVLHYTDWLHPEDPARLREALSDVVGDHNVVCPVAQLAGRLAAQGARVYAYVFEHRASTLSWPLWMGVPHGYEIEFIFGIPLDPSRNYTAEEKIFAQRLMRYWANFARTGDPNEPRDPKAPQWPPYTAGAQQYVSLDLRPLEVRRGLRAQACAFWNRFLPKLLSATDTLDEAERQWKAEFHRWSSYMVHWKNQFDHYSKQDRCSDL
SMILES,Potency [1],Potency [2],Potency [3],Potency [4]
Oc1ccc2c(c1)CCC2,inactive,inactive,inactive,inactive
Cc1cc(O)c(Cl)cc1C,inactive,inactive,inactive,inactive
CCCOc1ccc(S(=O)(=O)N2CCN(CC)CC2)cc1-c1nc2c(CC)n(Cc3ccccn3)nc2c(=O)[nH]1,inactive,inactive,inactive,inactive
N[C@@H](Cc1cc(I)c(Oc2ccc(O)c(I)c2)c(I)c1)C(=O)O,inactive,inactive,inactive,inactive
CC1CCC2CC1C2(C)C (stereo not given),inactive,inactive,inactive,inactive
O=C1O[C@H]([C@@H](O)CO)C(O)=C1O,inactive,inactive,inactive,inactive
Nc1cc(N)cc(C(=O)O)c1,inactive,inactive,inactive,inactive
O=C(OCC(O)CO)c1ccccc1Nc1ccnc2c(C(F)(F)F)cccc12 (stereo not given),inactive,inactive,inactive,inactive
OCC1CCCO1 (stereo not given),inactive,inactive,inactive,inactive
C=C(C)C(=O)OCCC(C)OC(=O)C(=C)C (stereo not given),inactive,inactive,inactive,inactive
N=C(N)c1ccc(OCCCCCOc2ccc(C(=N)N)cc2)cc1,35.4 µM (active) and 30.3 µM (active) and 17.4 µM (active),53.9 µM (active),22.4 µM (active) and 27 µM (active),inactive
O=C(O)CCC(=O)O,inactive,inactive,inactive,inactive
CCCCOC(=O)c1ccc(O)cc1,inactive,inactive,36 µM (active) and inactive,inactive
CCCCCCCCCCCCCCCC(=O)OCC,inactive,inactive,inactive,inactive
COc1cc(C=O)ccc1O,inactive,inactive,inactive,inactive
FC(F)(F)c1ccccc1,inactive,inactive,inactive,inactive
C[C@]12CCC(=O)C=C1C=C[C@@H]1[C@@H]2CC[C@@]2(C)[C@H]1CC[C@@]21CCC(=O)O1,inactive,inactive,inactive,inactive
Nc1ccc(Cl)c(N)c1,inactive,inactive,inactive,inactive
CC(=O)c1ccccn1,inactive,inactive,inactive,inactive
CCCCCCCCCCCCCC(=O)OCC,inactive,inactive,inactive,inactive
CC1=C(C)C(=O)C(C(CCCCCC(=O)O)c2ccccc2)=C(C)C1=O (stereo not given),inactive,inactive,inactive,inactive
COc1cc(CCC(C)=O)ccc1O,inactive,inactive,inactive,inactive
O=[N+]([O-])c1ccc(/C=N\O)o1,inactive,inactive,inactive,inactive
C=C[Si](OC(C)=O)(OC(C)=O)OC(C)=O,inactive,inactive,inactive,inactive
CC(C)OCCO,inactive,inactive,inactive,inactive
CCn1cc(C(=O)O)c(=O)c2cc(F)c(N3CCNCC3)nc21,inactive,inactive,inactive,inactive
c1ccc(CCNc2nc(-c3ccccc3)cs2)cc1,inactive,inactive,inactive,inactive
Cc1ncc(CSSCc2cnc(C)c(O)c2CO)c(CO)c1O,inactive,inactive,inactive,inactive
COc1cccc(O)c1,inactive,inactive,inactive,inactive
CC(=O)N[C@@H](CCC(N)=O)C(=O)O,inactive,inactive,inactive,inactive
